# Rin1 Abl inh – inhibitors of Rin1-Abl protein binding, primary screen, biochemical, TR-FRET. Tyrosine-protein kinase ABL1 (Homo sapiens) + Ras and Rab interactor 1 (Homo sapiens), …. inhibition, % at 7.35 µM. 360,000 tested, 0.4% active. AID 588664, 2011; in the data active = inhibition above about 5%, passing the limit was not always enough
# SUMO1-SIM PPI – modulators of SUMO1 protein-protein interactions, primary screen, biochemical, uHTS; Small ubiquitin-related modifier 1 (Homo sapiens), P63165; 360,000 tested, 0.33% active; inhibition, % at 20 µM; SUMO1 binding to a labelled peptide, TR-FRET, 1 h; in the data active = inhibition above about 37%
# Target sequence (P63165 whole entry, looked up): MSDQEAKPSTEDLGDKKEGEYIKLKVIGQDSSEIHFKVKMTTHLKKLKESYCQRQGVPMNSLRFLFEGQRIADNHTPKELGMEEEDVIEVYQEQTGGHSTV
# ATG4B inh – ATG4B protease inhibitors, primary screen, biochemical, fluorescence, uHTS; Cysteine protease ATG4B (Homo sapiens), Q9Y4P1; ATG4B cleavage of LC3-PLA2, NBD-HPC fluorescence, 1 h; inhibition, % at 8.33 µM; 340,000 tested, 0.51% active; AID 504462, 2011; in the data active = inhibition above about 40%
# Neddylation inh – inhibitors of cullin neddylation, primary screen, biochemical, TR-FRET, uHTS, NAE and Ubc12. 360,000 tested, 0.58% active. AID 651699, 2012. inhibition, % at 25 µM. NEDD8-conjugating enzyme Ubc12 (Homo sapiens) + NEDD8-activating enzyme E1 regulatory …; in the data active = inhibition above about 36%
# ATG4B conf – ATG4B protease inhibitors, retest, confirmation, biochemical, fluorescence, single concentration; inhibition, % at 8.33 µM; ATG4B protease fluorescent substrate cleavage assay; 320 tested, 92% active; shares compounds with ATG4B inh; in the data active = inhibition above about 39%
# PLA2 ctr – PLA2 enzyme inhibition, counter-screen for ATG4B inhibitor project, biochemical, single concentration, uHTS hits | shares compounds with ATG4B inh | purified PLA2, NBD-C6-HPC fluorescence, 45 min | inhibition, % at 8.33 µM | 1,600 tested, 66% active; in the data active = inhibition above about 50%
# Target sequence (P04054 whole entry, looked up): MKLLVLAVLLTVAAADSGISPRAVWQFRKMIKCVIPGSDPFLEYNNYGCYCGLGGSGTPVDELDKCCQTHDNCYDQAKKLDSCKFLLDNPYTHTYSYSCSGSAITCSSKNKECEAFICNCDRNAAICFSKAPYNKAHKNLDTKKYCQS
# * marks the source's active call; other numbers are inactive results; / = not tested or not shown. This is a sample that favours compounds with a hit; in the whole collection about 1.7% have one here.
SMILES,Rin1 Abl inh,SUMO1-SIM PPI,ATG4B inh,Neddylation inh,PLA2 ctr,others
Cc1c(Cl)c([N+](=O)[O-])nn1CCCC(=O)Nc1sc2c(c1C#N)CCC2,2,-12,49*,-11,65*,
CC(C)CCn1c2ccccc2c2cc(CC(N)=O)ccc21,1,1,68*,-29,77*,
N#Cc1cnn(-c2nc(SCc3ccccc3)nc3sc4c(c23)CCCC4)c1N,-2,2,43*,-129,59*,
CCc1c(C)sc2nc(C(C)C)nc(SCC(=O)N3CCc4ccccc4C3)c12,/,/,46*,/,50*,
CC(O)C1CCC2C3CCC4CC(O)CCC4(C)C3C(=O)CC12C (centres undefined),2,4,-8,3,/,
O=S1(=O)C[C@H](N2CCCC2)[C@@H](COCc2ccccc2)N1,6,9,/,2,/,
O=C(CCCn1c(=S)[nH]c2cc3c(cc2c1=O)OCO3)N1CCc2ccccc2C1,2,-2,60*,-15,63*,
Cc1ccccc1C(=O)Nc1nnc([C@@H]2C[C@H](O)[C@@H](CO)O2)s1,-5,1,/,-1,/,
CC1(C(=O)NS(=O)(=O)c2cccc(Cl)c2)CCN1C(=O)C1(c2ccc(Cl)cc2)CCC1 (centres undefined),-6,10,/,-8,/,
O=C(CSc1nccn1-c1ncc(C(F)(F)F)cc1Cl)c1ccc(Br)cc1,-1,2,104*,/,10,
CC(C)c1nc(N2CCN(C(=O)c3ccco3)CC2)c2c3c(sc2n1)CCCC3,7,7,92*,-19,90*,
COc1ccc(-c2nc3cc(C)c(Br)c(C)n3c2Cc2ccccc2)cc1OC,3,2,/,-3,/,
COCCN(C(=O)c1cc(S(=O)(=O)N2CCCCC2)ccc1Cl)c1c(N)n(CC(C)C)c(=O)[nH]c1=O,-2,1,-5,3,/,
C=CCn1c(COc2ccccc2-c2ccccc2)nnc1SCC(=O)NC(=O)NCc1ccco1,-2,0,75*,-1,85*,
Cc1cccn2c(=O)c(/C=C(\C#N)C(=O)NCc3ccco3)c(N3CCCCC3)nc12,0,-14,63*,-12,60*,
CCc1nc(N2CCN(S(C)(=O)=O)CC2)c2c3c(sc2n1)CCCC3,1,0,47*,-7,50,
Cc1cc(C(O)c2ncc(-c3cccc4ccccc34)[nH]2)ccc1F (centres undefined),0,-10,/,28,/,
Cn1cccc1/C=C1\CCC/C(=C\c2cccn2C)C1=O,-1,-62,45*,-127,59*,
COC(=O)C1CCN(S(=O)(=O)c2c[nH]c(=O)[nH]c2=O)CC1,-5,-3,/,0,/,
C[N+](C)(C)CCNC(=O)c1ccccc1,/,-21,/,2,/,
Cc1ccc(N=Cc2cc(Cc3ccccc3Cl)cc([N+](=O)[O-])c2O)c(O)c1,2,-13,92*,-35,79*,
CCCCc1ccc(NC(=S)NCc2cccc(OC)c2)cc1,-3,4,80*,0,79*,
Cc1nn(Cc2c(F)c(F)c(F)c(F)c2F)c(C)c1NC(=O)c1ccc(COc2ccc(Cl)cc2Cl)o1,2,3,88*,10,85*,
Oc1c(Cl)cc(Cl)cc1C=Nc1ccc2c(c1)OCCO2,0,-6,48*,21,32,ATG4B conf=54*
Cc1occc1C(=O)N/N=C/c1sc(N2CCOCC2)nc1-c1ccccc1,3,-4,-1,10,/,
SMILES,Rin1 Abl inh,SUMO1-SIM PPI,ATG4B inh,Neddylation inh,PLA2 ctr,others
CC(C)(C)c1ccc(/C=C2\Oc3cc(O)ccc3C2=O)cc1,1,-22,3,/,/,
Cc1nc(N2CCN(C(=O)c3ccco3)CC2)c2c3c(sc2n1)CCC3,-1,5,67*,-6,71*,
CC(C)COC(=O)N(C)C[C@@H]1OCc2cnnn2CCCC(=O)N([C@H](C)CO)C[C@@H]1C,4,4,/,5,/,
COc1ccc(C2=NNC(c3cccs3)=Nc3ccc(OC)cc32)cc1,0,4,55*,-5,60*,
CC1CC(C)CN(C(=O)c2ccc3c(c2NCCO)C(=O)c2ccccc2C3=O)C1 (centres undefined),-12,-21,59*,-71,67*,
N#Cc1c(N)[nH]c(C(=O)c2ccccc2)c1-c1ccccc1Br,/,-7,/,-7,/,
COC(=O)/C=C1\OC(C2CC2)c2ccccc21 (centres undefined),/,2,/,-2,/,
O=C1NC(=O)/C(=C/c2ccccc2OCc2ccccc2)S1,-1,1,46*,3,53*,
COC(=O)[C@]12CCCCC=C1N(Cc1ccc3c(c1)OCO3)C(=O)[C@H](CC(=O)N1CCC(c3ccccc3)CC1)C2,/,-2,/,-2,/,
Cc1ccc(S(=O)(=O)C2C(=O)N(C)C3(C)CC2c2ccccc2O3)cc1 (centres undefined),1,-1,66*,3,74*,
O=C(Nc1ccccc1F)c1ccc2c(c1)CCN2S(=O)(=O)c1ccccc1,1,10,34,1,/,
COc1ccc2oc(C(=O)N3CCN(S(=O)(=O)c4ccc(F)cc4)CC3)c(C)c2c1,4,3,-14,8,/,
Cc1ccc2[nH]c3c(NCc4ccccc4)ncnc3c2c1,/,/,50*,/,60*,
Fc1ccc(NC(=S)Nc2ccc3nccnc3c2)cc1,0,-7,2,-1,/,
COc1ccccc1C1C2=C(N=c3s/c(=C/c4cccc(OCC(=O)O)c4)c(=O)n31)c1ccccc1CC2 (centres undefined),-1,10,50*,7,56*,
COc1ccc(-c2nnc(CSc3nc4ccccc4c(=O)n3CC(C)C)o2)cc1OC,-1,2,45*,-35,44,ATG4B conf=74*
Cc1ccc(C(=O)c2cnc3ccccc3c2-c2ccccc2)cc1,1,-3,69*,-23,82*,
COc1ccc(OC)c(-c2cc(C(=O)N3CCc4ccccc4C3)no2)c1,-1,4,49*,30,56*,
CC1CN=C(c2cccn2Cc2ccc(F)cc2Cl)O1 (centres undefined),-4,-1,43*,5,53*,
COc1ccc(NC(=O)CSc2nnc3ccc(-c4ccccn4)nn23)cc1OC,0,-26,9,-3,/,
CCOC(=O)c1oc2cc(C)cc(C)c2c1C,0,1,-8,11,/,
Cc1cc(/C=N/NC(=O)C(O)(c2ccccc2)c2ccccc2)c(C)n1-c1cccc(C(=O)O)c1,-2,27,52*,22,57*,
Cc1c(C(=O)N2CCc3ccccc3C2)sc2nc(-c3ccccc3)cn12,-2,6,45*,-3,53*,

# Screening data as filed in PubChem BioAssay.
